Hits are enriched below; roughly 3.8% of the tested compounds scored in any of these assays.
ELG1 DNA repair = blocks ELG1-dependent DNA repair in HEK293T cells | HEK293T ELG1-luciferase reporter, luminescence, 16 h; DNA damage induced by 5-fluorouridine | Potency, µM (highest dose often 46.1 µM), usual class: inhibitors | 330,000 compounds, 2.3% hits; note: nearly all actives have a fitted effect of over 55% in size
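Reporter activity after DNA damage by 5-fluorouridine is monitored. Compound-treated cells incubate 16 hr at 37 °C, then ONE-Glo is added for 30 min before luminescence reading.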
mIDH1 inhibitor = human IDH1 R132H inhibition. 390,000 compounds, 0.093% hits. AID 602179. O75874. IDH1-R132H enzyme, NADPH consumption, diaphorase/resazurin fluorescence. Potency, µM (top dose mostly 76.6 µM), most hits filed as inhibitors; note: nearly all actives have a fitted effect of over 65% in size
Target sequence (O75874 whole entry R132H, stated change not applied): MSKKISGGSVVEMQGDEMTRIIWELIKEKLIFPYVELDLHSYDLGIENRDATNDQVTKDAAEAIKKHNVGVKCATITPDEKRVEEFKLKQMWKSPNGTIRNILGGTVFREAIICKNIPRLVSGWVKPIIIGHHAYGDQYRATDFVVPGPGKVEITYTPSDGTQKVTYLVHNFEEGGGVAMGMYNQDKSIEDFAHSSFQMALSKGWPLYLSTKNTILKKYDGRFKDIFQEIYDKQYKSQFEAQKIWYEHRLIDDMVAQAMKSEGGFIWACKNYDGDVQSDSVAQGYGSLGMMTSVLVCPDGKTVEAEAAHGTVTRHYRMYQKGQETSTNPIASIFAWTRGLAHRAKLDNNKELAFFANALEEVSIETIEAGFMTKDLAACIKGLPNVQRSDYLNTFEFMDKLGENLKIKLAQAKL
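IDH1-R132H (0.5 ug/mL dispensed) in pH 7.5 Tris buffer was preincubated 30 min with compound, then given a substrate mix of 0.016 mM NADPH and 2 mM alpha-KG for 80 min at room temperature; remaining NADPH was read by diaphorase/resazurin fluorescence.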
Nrf2 block = blocks Nrf2 signaling; A549 ARE-Fluc reporter, luciferase luminescence, 18-24 h; Potency, µM (doses to about 46 µM), hits mostly inhibitors; 360,000 compounds, 2.1% hits; AID 504444; note: nearly all actives have a fitted effect of over 60% in size
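Quantitative HTS in A549 cells stably bearing an antioxidant response element-firefly luciferase construct. Inhibition of Nrf2-driven transcription was scored by luminescence after 18-24 h of compound exposure at 37 °C.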
A549 viability = counter-screen for Nrf2 inhibitors: cytotoxicity in A549 cells. A549 ARE-Fluc cells, CellTiter-Fluor viability, 18-24 h. 390,000 compounds, 0.16% hits. AID 504648. Potency, µM (doses to about 46 µM), hits mostly inhibitors
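A549 ARE-Fluc cells in 5% FBS OPTI-MEM, 5000 cells/well, rested 2 h then exposed to compounds in concentration-response for 18-24 h at 37 °C. Viability by CellTiter-Fluor fluorescence (Ex 405/Em 525) after 30 min; luciferase luminescence (BugLite, 15 min, RT) read afterwards.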
Nrf2 activator = Nrf2 pathway activation. AREc32 ARE-luciferase reporter (MCF7-derived line), luminescence, 24 h. Potency, µM (highest dose often 46.1 µM), actives largely listed as activators. 410,000 compounds, 0.31% hits; note: nearly all actives have a fitted effect of over 65% in size
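Quantitative high-throughput format: AREc32 reporter cells, 1000 per well, received compound by pin transfer and were incubated 24 hr at 37 deg C, 5% CO2, before Steady-Glo luminescence detection.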
Resorufin autofl = counter-screen for mutant IDH1 inhibitors: fluorescence interference; Resorufin detection reagent fluorescence interference, cell-free; shares compounds with mIDH1 inhibitor; 750 tested, under 10 active; inhibition of signal, % at 51.2 µM; AID 623980
IDH1 WT = selectivity of mutant IDH1 inhibitors: human wild-type IDH1; shares compounds with mIDH1 inhibitor; WT IDH1 enzyme, NADPH diaphorase/resazurin fluorescence; Potency, µM (titrated, usually from 115 µM), hits mostly inhibitors; 750 compounds, 9% hits; AID 623995; note: nearly all actives have a fitted effect of over 55% in size
Target sequence (O75874 whole entry, looked up): as the sequence (O75874 whole entry R132H, stated change not applied) above, with H132R counted along it
IDH1 R132H conf = confirmation of human mutant IDH1 inhibitors; shares compounds with mIDH1 inhibitor; IDH1 R132H enzyme, NADPH diaphorase/resazurin fluorescence; Potency, µM (doses to about 76.6 µM), actives largely listed as inhibitors; 750 compounds, 83% hits; AID 624002; note: nearly all actives have a fitted effect of over 50% in size
Large screens that a line does not name were inactive (follow-up assays come after a bar, where shown). Calls come from the whole dose curve; as a rule, active = well fitted curve in the direction sought with a large enough effect; inconclusive = small, poorly fitted or top-dose-only effect, or another doubt; inactive = no such curve, though single readings can be large; an effect the other way counts as inactive or inconclusive.

COc1ccc(CN(CCC(c2ccc(F)cc2)C2CCOC(C)(C)C2)C(=O)c2ccco2)cc1 (stereo not drawn)	ELG1 DNA repair 10µM, mIDH1 inhibitor inconclusive, Nrf2 block inconclusive, A549 viability inconclusive | Resorufin autofl inactive | IDH1 WT inactive | IDH1 R132H conf inconclusive
O=C(CCCC(=O)N(c1ccc2c(c1)OCCO2)C(C(=O)NC1CCCCC1)c1ccc(F)cc1)Nc1ccccn1 (stereo not drawn)	ELG1 DNA repair inconclusive, mIDH1 inhibitor 9.27µM | Resorufin autofl inactive | IDH1 WT inactive | IDH1 R132H conf 12.6µM
O=C(NCc1ccccc1)c1ccc(F)c(S(=O)(=O)N2CCOCC2)c1	none
Cc1ccc(-n2c(=O)c3c(cnn3C)n(CC(=O)Nc3c(C)cccc3C)c2=O)cc1	A549 viability inconclusive (no result: ELG1 DNA repair)
COc1ccccc1CNC(=O)c1ccc2nc(CCc3ccccc3)oc2c1	none (no result: ELG1 DNA repair, Nrf2 block)
Cc1ccc(-c2nnc(Nc3ccc(F)cc3)c3ccccc23)cc1S(=O)(=O)NC(C)C	mIDH1 inhibitor inconclusive, Nrf2 block inconclusive (no result: ELG1 DNA repair) | Resorufin autofl inactive | IDH1 WT inactive | IDH1 R132H conf inconclusive
Cc1ccc(N(C(=O)c2sc(C)nc2C)C(C(=O)NCc2ccco2)c2ccccc2)cc1 (stereo not drawn)	mIDH1 inhibitor inconclusive | Resorufin autofl inactive | IDH1 WT inactive | IDH1 R132H conf 35.5µM
Cc1cc(C)nc(Nc2n[nH]c(-c3ccc(N)cc3)n2)n1	ELG1 DNA repair inconclusive, Nrf2 block inconclusive
O=C(NC1CCCCC1)C(c1cccs1)N(C(=O)C(F)(F)F)c1ccccc1 (stereo not drawn)	mIDH1 inhibitor inconclusive, Nrf2 block inconclusive | Resorufin autofl inactive | IDH1 WT inactive | IDH1 R132H conf 20µM
COc1ccc(NC(=O)c2cc(-c3ccccn3)nc3ccccc23)cc1S(=O)(=O)N(C)C	ELG1 DNA repair inconclusive
COc1ccc(C(NC(C)=O)c2cc(Cl)c3cccnc3c2O)cc1OC (stereo not drawn)	ELG1 DNA repair inconclusive, Nrf2 block inconclusive
CCc1cccc(CC)c1-n1c(SCC(=O)N2CCc3ccccc3C2)nnc1-c1cccnc1	ELG1 DNA repair inconclusive, mIDH1 inhibitor 52.1µM, Nrf2 block inconclusive | Resorufin autofl inactive | IDH1 WT inactive | IDH1 R132H conf 14.1µM
O=S(=O)(c1ccc2c(c1)OCCO2)N1CCN(S(=O)(=O)c2ccc(F)cc2F)CC1	none (no result: ELG1 DNA repair, mIDH1 inhibitor, Nrf2 activator)
C[C@H](CO)N1C[C@H](C)[C@@H](CN(C)Cc2ccc(C(=O)Nc3ccccc3N)cc2)Oc2c(NC(=O)C3CCCCC3)cccc2C1=O	ELG1 DNA repair inconclusive, mIDH1 inhibitor 39.8µM | Resorufin autofl inactive | IDH1 WT inconclusive | IDH1 R132H conf 28.2µM
CCOC(=O)N1CCN(Cc2nc(N)nc(Nc3ccc(Oc4ccccc4)cc3)n2)CC1	ELG1 DNA repair 11.6µM, mIDH1 inhibitor 52.1µM (no result: Nrf2 block) | Resorufin autofl inactive | IDH1 WT inactive | IDH1 R132H conf inconclusive
Nc1c(C(=O)Nc2ccc(F)c(F)c2)sc2nc(-c3ccncc3)ccc12	none (no result: ELG1 DNA repair)
O=C(C[n+]1cccc(/C=N/O)c1)N1CCCc2ccccc21	none
COc1ccc(-c2nn3c(C4CCCCC4)nnc3s2)cc1OC	ELG1 DNA repair inconclusive, Nrf2 block inconclusive (no result: A549 viability)
COCc1ccc(-c2c(-c3ccsc3)oc(=O)c3cc(OC)c(OC)cc23)cc1	ELG1 DNA repair inconclusive, mIDH1 inhibitor 16µM, Nrf2 block inconclusive | Resorufin autofl inactive | IDH1 WT inactive | IDH1 R132H conf 10µM
COCCn1c(-c2ccccc2)csc1=Nc1cccnc1	ELG1 DNA repair inconclusive
O=C(NC(Nc1nc2ccc([N+](=O)[O-])cc2s1)(C(F)(F)F)C(F)(F)F)c1ccccc1Cl	ELG1 DNA repair inconclusive, mIDH1 inhibitor inconclusive, Nrf2 block 1.8µM, A549 viability 5.8µM | Resorufin autofl inactive | IDH1 WT inactive | IDH1 R132H conf 22µM
COc1cc2c(-c3ccccc3Cl)nc3c(c(C)nn3-c3ccccc3)c2cc1OC	mIDH1 inhibitor inconclusive (no result: ELG1 DNA repair) | Resorufin autofl inactive | IDH1 WT inactive | IDH1 R132H conf 5µM
COc1ccc(NC(=O)c2c[nH]n3c(=O)cc(C4CCN(C(=O)OC(C)(C)C)CC4)nc23)cc1Cl	ELG1 DNA repair inconclusive, mIDH1 inhibitor 41µM | Resorufin autofl inactive | IDH1 WT 32µM | IDH1 R132H conf 20µM
S=C(Nc1cccc2ccccc12)Nc1cccc2ccccc12	none (no result: ELG1 DNA repair)
CSc1nc(N(C)NC(=O)c2ccc(Cl)cc2)c2ccccc2n1	mIDH1 inhibitor 46µM, A549 viability inconclusive | Resorufin autofl inactive | IDH1 WT inactive | IDH1 R132H conf 22µM
Cc1cc(NC(=O)CCC(=O)N(c2ccccc2)C(C(=O)NC2CCCCC2)c2cccs2)no1 (stereo not drawn)	mIDH1 inhibitor inconclusive | Resorufin autofl inactive | IDH1 WT inactive | IDH1 R132H conf 15.8µM
Cc1cc(NS(=O)(=O)c2ccc(NS(=O)(=O)c3ccc(CC(C)C)cc3)cc2)nc(C)n1	mIDH1 inhibitor 18.5µM, Nrf2 block inconclusive | Resorufin autofl inactive | IDH1 WT inactive | IDH1 R132H conf 15.8µM
Cc1cc(C)cc(N(C(=O)c2sc(C)nc2C)C(C(=O)NCc2ccco2)c2ccccc2)c1 (stereo not drawn)	mIDH1 inhibitor inconclusive, Nrf2 block inconclusive | Resorufin autofl inactive | IDH1 WT inactive | IDH1 R132H conf 12.6µM
Cc1ccc(NC(=O)c2ncn(CC(=O)NCC(C)c3ccccc3)n2)cc1C (stereo not drawn)	none
O=C(CCl)c1ccc2c(c1)CCN2C(=O)C1CCCCC1	ELG1 DNA repair inconclusive, mIDH1 inhibitor inconclusive, Nrf2 block inconclusive | Resorufin autofl inactive | IDH1 WT inactive | IDH1 R132H conf 40µM

Bioassay records (PubChem BioAssay)
